Source: PubChem (several laboratories)
Compounds with a hit are over-represented: about 2.1% of the library has one in this group of screens.
Calb FLC: affects C. albicans growth with fluconazole; C. albicans CaCi-2 (fluconazole-resistant clinical isolate) + fluconazole, Alamar Blue growth, 48 h; growth inhibition, % (no concentration beside the values); actives 0.57% (n = 300,000); AID 1979;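 active = growth inhibition above about 58% in most replicates, limit read from the data, passing the limit was not always enough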;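 also: all wells also contain fluconazole at 8 µg/ml as a sub-toxic cotreatment; 0% = median of DMSO wells and 100% = median of geldanamycin control wells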
CTSL1 counter-1: counter-screen for PFM18AAP inhibitors: inhibitors of F. hepatica cathepsin L1; recombinant F. hepatica cathepsin L1, Z-Leu-Arg-MCA fluorescence; inhibition, % at 5.96 µM; actives 0.49% (n = 300,000); AID 1906;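 active = inhibition above the mean of all tested compounds plus 3 SD, set per screening campaign, cut at about 17% in these data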;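 also: 0% = plate median of test compound wells and 100% = 1 µM Z-Phe-Ala-diazomethylketone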
PfM18AAP inh-1: blocks P. falciparum M18 aspartyl aminopeptidase; recombinant PfM18AAP, H-Glu-NHMec fluorogenic cleavage; inhibition, % at 7.35 µM; actives 1.2% (n = 290,000); AID 1822;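 active = inhibition above the campaign mean inhibition over all tested compounds plus 3 SD, cut at about 28% in these data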;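 also: 0% = plate median of test compound wells and 100% = 2 mM ZnCl2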
Rin1-Abl PPI inh: inhibitors of human Rin1-Abl protein interaction | TR-FRET Rin1/Abl binding, biochemical | inhibition, % at 7.35 µM | actives 0.4% (n = 360,000) | AID 588664; in the data active = inhibition above about 5%, passing the limit was not always enough
PfM18AAP inh-2: confirmation of Plasmodium falciparum M18 aspartyl aminopeptidase inhibitors; shares compounds with PfM18AAP inh-1; inhibition, % at 7.35 µM; recombinant PfM18AAP, H-Glu-NHMec fluorogenic cleavage; actives 28% (n = 2,400);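 active = mean inhibition over replicate wells above the hit cutoff set for the earlier primary screen, cut at about 29% in these data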;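 also: 0% = median of test compound wells and 100% = 2 mM ZnCl2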
CTSL1 counter-2: counter-screen for PFM18AAP inhibitors: confirmation of human cathepsin L inhibitors; shares compounds with PfM18AAP inh-1; 2,400 tested, under 10 active; AID 2178; purified cathepsin L1, Z-Leu-Arg-MCA fluorescence; inhibition, % at 5.96 µM;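 active = average inhibition across replicates above the hit cutoff set in the earlier primary screen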;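 also: 0% = median of test compound wells and 100% = Z-Phe-Ala-diazomethylketone 1 µM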
The depositor's hits bear a star; ? = inconclusive; / = not tested or not shown.

SMILES	Calb FLC	CTSL1 counter-1	PfM18AAP inh-1	Rin1-Abl PPI inh	PfM18AAP inh-2	CTSL1 counter-2
Oc1ccc(NCc2ccccc2OCc2ccccc2)cc1	0.1	2.5	48.9*	3.4	-20.7	-2.4
O=[N+]([O-])c1ccc(N/N=C/c2ccc(OCc3cccc4ccccc34)cc2)nc1	18.1	0.4	44.8*	5.9	-38.5	2.1
S=c1[nH]nc(Cn2cnc3ccccc32)n1-c1ccccc1	9.3	-1.9	42.0*	4.2	-8.6	0.0
COc1ccc(Cl)cc1NC(=O)c1nnn(CC(=O)Nc2ccc3c(c2)OCO3)c1N	-0.1	-1.7	-2.6	-7.8	/	/
CC(C)C(O)(C#CCN1CCCCCC1)c1ccccc1 (centres undefined)	-6.6	1.8	-7.0	0.7	/	/
CCn1nc(C)c(NC(=O)c2cnn3c(C(F)F)cc(-c4ccccc4)nc23)c1C	11.2	0.8	-0.7	-3.4	/	/
Cc1ccc(C(=O)NC(=S)Nn2cnnc2)cc1	-17.8	-3.6	83.6*	-1.1	60.3*	-2.4
O=C1OCC=C1NNC(=O)c1cccnc1	7.1	-8.7	55.1*	1.5	69.3*	-7.0
CN(C)c1nc(SCc2ccc(Cl)cc2)nc2c1CCCC2	-5.1	-3.8	0.0	3.9	/	/
Cc1ccc(C(C(=O)NCC2CCCO2)N(C(=O)c2snc(C(N)=O)c2N)c2ccc(F)cc2)o1 (centres undefined)	-20.4	2.5	0.2	1.0	/	/
CN(C)c1ccc(NC(=S)c2ccc3ccccc3n2)cc1	-11.1	-1.6	34.6*	2.0	22.4	-3.8
N#Cc1ccsc1NC(=O)CN1CCN(c2ccccc2)CC1	-0.8	-6.6	3.2	-3.2	/	/
Cc1cccc2sc(NNC(=O)C3=COCCO3)nc12	-18.0	-2.7	43.0*	-0.7	18.2	2.0
C(=N\Nc1nn2cnnc2c2ccccc12)/c1ccco1	11.1	1.3	44.2*	0.4	-23.2	-0.6
Cc1ccc(-n2sc3ccccc3c2=O)cc1	2.1	3.6	66.2*	0.9	76.3*	5.7
BrC(=C\c1ccccc1)/C=N/n1cnnc1	86.2*	/	68.2*	2.7	60.8*	3.9
CSCC[C@H](NC(=O)N1CCn2c1nc1ccccc12)C(=O)N[C@@H](C(=O)O)c1ccccc1	-5.8	5.6	51.2*	4.8	41.5*	-4.7
O=C(NC(=S)NNC(=O)c1ccccc1O)c1ccco1	41.0	4.3	33.0*	-2.2	30.2*	2.0
CC(C)Oc1ccc(-c2nn(-c3ccccc3)cc2/C=c2\sc3ncnn3c2=O)cc1	/	-0.3	58.5*	/	-16.9	2.7
O=c1cc(CSc2ccccc2)[nH]c(=S)[nH]1	21.9	4.5	2.8	-2.8	/	/
CCC(=O)NC(c1cccs1)c1cc([N+](=O)[O-])c2cccnc2c1OC (centres undefined)	/	/	/	-10.0	/	/
NC(=O)c1c(NC(=O)c2cccnc2)sc2c1CCCC2	?	9.6	4.9	1.1	/	/
CC1(C)CN=C(N(Cc2ccccc2)C(=O)Nc2ccccc2)S1	-7.9	4.6	2.5	0.2	/	/
Cc1ccc(CNC(=O)c2ccc(N3CCC4(CC3)CC(c3cccc(Br)c3)=NO4)c(NC(=O)c3c(Cl)cccc3Cl)c2)cc1	/	1.8	/	0.8	/	/
CC(C)NC[C@@H](O)c1ccc(O)c(O)c1	/	-7.1	60.9*	6.1	55.7*	-2.5
SMILES	Calb FLC	CTSL1 counter-1	PfM18AAP inh-1	Rin1-Abl PPI inh	PfM18AAP inh-2	CTSL1 counter-2
COC(=O)c1ccc(CC(=O)c2c(C)cc(O)cc2O)o1	1.9	-6.2	22.0	-0.3	/	/
C(=C\c1ccco1)/C=N/n1cnnc1	-3.5	8.2	57.5*	-2.3	-5.5	1.1
CCOC(=O)c1ccc(NC(=O)Nc2ccn(C)n2)cc1	73.2	7.0	4.0	-2.5	/	/
O=C1OC(/C(=C\Nc2ccccc2)[N+](=O)[O-])c2ccccc21 (centres undefined)	3.6	1.5	46.7*	-0.7	-35.6	-3.2
NC(=S)NNC(=O)COc1ccccc1O	3.8	-1.2	37.3*	-2.0	39.1*	-1.5
c1ccc(CNc2nc(NCc3cccs3)nc3ccsc23)cc1	/	/	/	2.4	/	/
C/C(=N\Nc1nc(Cl)c(Cl)cc1Cl)c1ccc(S(=O)(=O)NCc2ccco2)cc1	2.7	3.8	48.9*	-0.4	-53.9	7.1
Cc1nc2ccccc2cc1OCc1ccc(Cl)cc1	34.4	-1.2	0.5	-3.5	/	/
c1cncc(Nc2nc(-c3ccncc3)cs2)c1	15.4	-0.6	-8.7	-5.2	/	/
CCc1ccccc1NC(=O)NNC(=O)c1ccc2ccccc2c1O	22.7	-1.6	38.9*	0.1	3.1	-0.7
O=C(Nn1cnnc1)c1ccc(Cl)c([N+](=O)[O-])c1	-0.7	-1.6	44.3*	-1.3	43.8*	-4.0
